Source: PubChem BioAssay AID624352 (Sanford-Burnham Center for Chemical Genomics, 2012)
The whole screen tested about 360,000 compounds, of which about 2,600 (0.72%) were called active. The sample holds actives, similar compounds and a random draw of the others, so the mix is not that of the screen. A number with no mark means an inactive call.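 How the source made its calls: active means inhibition of the luminescence signal of 40% or more relative to plate controls, in a single-dose primary screen at 18.75 µM; inactive means the rest.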

test: HIF-2a reporter inhibitors, primary screen, luminescence, 786-0 RCC cells (AID 624352); conditions: 786-0 RCC cells HIF-2a reporter, luciferase luminescence, overnight; at 18.8 µM; hits give high values

Row | SMILES | inhibition
1 | O=C1CCC(C(=O)OCC(=O)Nc2ccc(OC(F)F)cc2)=NN1 | -7.05%
2 | O=[N+]([O-])c1c(NCCO)cc(Sc2nc3ccccc3s2)c2nonc12 | 87% (active)
3 | CCN(C(=O)COC(=O)c1c(NC(C)=O)sc(C)c1C)C1CCS(=O)(=O)C1 (stereo not given) | 12.6%
4 | O=C(CCCN1C(=O)/C(=C/c2ccccc2)SC1=S)Nc1ccc(O)cc1 | 46.2% (active)
5 | CC1(C(=O)Nc2ccc3c(c2)OCCO3)CN(S(C)(=O)=O)CC(=O)N1Cc1cccc(F)c1 (stereo not given) | 11.6%
6 | CN(C(=O)Nc1ccc(Cl)cc1)n1cnc2ccccc2c1=O | -36.5%
7 | CSC1=N/C(=C\C=C\c2cccs2)C(=O)S1 | -28.6%
8 | O=C(CCC(=O)NNc1nc2ccccc2c2nc(-c3ccccc3)nn12)NCCCN1CCCC1=O | -19.4%
9 | CC(CC(=O)O)CC(=O)NNC(=O)c1cccc(Br)c1 (stereo not given) | 15.7%
10 | NS(=O)(=O)c1cccc(NC(=O)COC(=O)c2cc([N+](=O)[O-])ccc2N2CCCC2)c1 | 25.4%
11 | Cc1cccc(C(=O)Nc2ccc(CC(=O)O)cc2)c1 | 60.9% (active)
12 | O=C(NCCC(=O)N1O[C@@H]2C=C[C@H]1C2)OCC1c2ccccc2-c2ccccc21 | 3.4%
13 | O=C(c1ccccc1)c1cccn1CC(=O)N1CCN(c2ccc(F)cc2)CC1 | 12.9%
14 | COc1ccccc1-c1nc(C(F)(F)F)c(OC)o1 | 4.93%
15 | COc1ccc(NC(=O)COC(=O)CNC(=O)C2CCCCC2)cc1 | 12.4%
16 | COc1ccccc1CNC(=O)COc1ccc(C)nc1[N+](=O)[O-] | -1.54%
17 | Cc1cc(C)nc(S/C=C/C(=O)c2ccccc2)n1 | 69.1% (active)
18 | O=C(Oc1ccc(-c2nc(-c3ccccn3)no2)cc1)c1ccccc1 | 42.3% (active)
19 | Cc1cc(C(=O)COC(=O)CNC(=O)c2ccc(F)cc2)c(C)n1Cc1ccco1 | -47.3%
20 | COc1cc2c(cc1OC)C(Nc1ccc(S(N)(=O)=O)cc1)=NC(C)(C)C2 | 8.2%
21 | O=C1COc2ccc(C(=O)CSc3ccc(Br)cc3)cc2N1 | -19.3%
22 | O=C(O)c1ccccc1OCc1ccccc1Cl | 10%
23 | CCOc1ccc(CNC(=O)C2CCCN(c3nnc(C)c4c(C)n(-c5ccccc5)nc34)C2)cc1 (stereo not given) | 40.7% (active)
24 | Cc1c[n+]([O-])ccc1[N+](=O)[O-] | 3.58%

Row | SMILES | inhibition
25 | COC(=O)c1sccc1NC(=O)CSc1ccccc1NS(=O)(=O)c1cc(Cl)ccc1Cl | 7.65%
26 | COc1ccccc1CN1CC(C(=O)NCCc2cn[nH]c2)CCC1=O (stereo not given) | 11.7%
27 | O=C(CN1CCN(C2CCS(=O)(=O)C2)CC1)N1N=C(c2ccc(Cl)cc2)CC1c1ccco1 (stereo not given) | 47.5% (active)
28 | Cc1ccc(C2=NN(C(=O)COc3ncnc4ccccc34)C(c3ccco3)C2)cc1 (stereo not given) | 6.33%
29 | N#C/C(=C(\O)C(F)(F)F)c1nnc2n1CCCCC2 | 19.1%
30 | c1ccc(-n2cccc2)c(N2CCCCC2)c1 | 13.2%
31 | OCCN1CCN(C(=S)c2ccc(-c3ccccc3)cc2)CC1 | 88.1% (active)
32 | CC(=O)N1c2ccc(S(=O)(=O)N3CCCC(C(=O)Nc4ccc(C)cc4C)C3)cc2CC1C (stereo not given) | 17%
33 | CC(C)Cn1cnc2c(SCc3ccc(Cl)cc3)nc(N)nc21 | -109%
34 | Cc1ccc(N(Cc2ccccc2O)C(=O)c2ccccc2F)cc1 | 16.1%
35 | O=C(OCN1C(=O)c2ccccc2C1=O)/C(=C\c1ccco1)NC(=O)c1ccccc1 | 1.64%
36 | O=C(OC1CCOC1=O)c1cccc(S(=O)(=O)Nc2ccc(F)cc2)c1 (stereo not given) | 14.8%
37 | CC(C)Cc1ccc(C(C)C(=N)N)cc1 (stereo not given) | 25.6%
38 | COc1cc2c(cc1O)C(SC)=NC(C)(C)C2 | 89.4% (active)
39 | COc1ccc(/C=N/N=C/c2c[nH]c(=O)c(C#N)c2Nc2ccccc2)cc1 | 22.7%
40 | CN(C)C(=O)c1ccc(NC(=O)c2ccccc2-c2ccccc2)cc1 | 19.3%
41 | Cc1ccc(CS(=O)(=O)c2ncc(Cl)c(C(=O)Nc3nnc(C)s3)n2)cc1 | 94.4% (active)
42 | C#CCNc1nc(C(C)C)nc2c1nnn2Cc1ccccc1F | 4.59%
43 | OCCN1CCN(CCO)C1=S | 9.5%
44 | N#C/C(=C(\O)CCl)c1nnc2n1CCCCC2 | -5.99%
45 | O=C1CN(C(=O)c2cc(F)cc(F)c2)c2ccccc2N1 | 11.9%
46 | CC1(C)CC2CC(C)(CN2c2ncnc3ccc(Br)cc23)C1 (stereo not given) | 31.5%
47 | CC(C)C1Nc2c(C(=O)O)cccc2C(Nc2ccccc2C(=O)O)C1(C)C (stereo not given) | 19%
48 | CCn1cc(CNC(=O)c2cc([N+](=O)[O-])c(C)c([N+](=O)[O-])c2)cn1 | 8.39%

Row | SMILES | inhibition
49 | Cc1nc(C(F)(F)F)ccc1C(=O)N1CCC1(C)C(=O)NS(=O)(=O)c1ccccc1 (stereo not given) | 18.3%
50 | CCN(CC(=O)NC(C)C)C(=O)CCNC(=O)c1ccc(Cl)cc1 | 14.3%
51 | Cc1ccc(NNC(=O)c2cccs2)cc1Cl | -22.8%
52 | O=[N+]([O-])c1ccc(C=Nc2ccc(Cl)cc2Cl)s1 | -3.51%
53 | O=C(NCCc1cccc(F)c1)C1CC(O)CN1C(=O)Nc1ccccc1 (stereo not given) | 17.9%
54 | CC1CCc2c(c3ccccc3[nH]c2=O)O1 (stereo not given) | 6.77%
55 | O=C(CCl)N(Cc1cccc([N+](=O)[O-])c1)c1cccc(Cl)c1 | 40.9% (active)
56 | C[C@H]1CN([C@@H](C)CO)C(=O)CCCn2cc(nn2)CO[C@@H]1CN(C)S(=O)(=O)c1cccs1 | 6.28%
57 | S=C(c1ccc(-c2ccccc2)o1)N1CCCCC1 | -291%
58 | C=CCN1C(=NC(=O)COc2ccccc2)SC2CS(=O)(=O)CC21 (stereo not given) | 4.93%
59 | Cc1ccc2nc(-c3ccc(Br)cc3)cn2c1 | 40.6% (active)
60 | Cc1ccc(OCC(=O)NC(C)c2ccccc2)c([N+](=O)[O-])n1 (stereo not given) | 17.9%
61 | CCOC(=O)c1c(C)[nH]c(C2=NNC(=NC(C)COC)SC2)c1C (stereo not given) | -141%
62 | CCOc1ccc(OCC(=O)Nc2c3c(nn2C(C)(C)C)CS(=O)(=O)C3)cc1 | -1.94%
63 | CC(=O)Nc1ccc(C(=O)CSc2nnc(Cc3ccccc3)o2)cc1 | -43.3%
64 | CC(C)(C)c1cc(C(=O)N/N=C/c2ccc([N+](=O)[O-])s2)n[nH]1 | 80.5% (active)
65 | CCCN1C2CCCC1CC(NC(=O)NC13CC4CC(CC(C4)C1)C3)C2 (stereo not given) | 19.4%
66 | CCN(CC)CCCC(C)n1c2nc(=O)[nH]c(=O)c-2nc2cc(Cl)ccc21 (stereo not given) | 70.8% (active)
67 | C[C@@H]1CN([C@@H](C)CO)C(=O)c2cccc(NS(=O)(=O)c3ccc(F)cc3)c2O[C@H]1CN(C)C(=O)NC1CCCCC1 | -10.3%
68 | O=C(c1ccc(Cl)c(S(=O)(=O)N2CCCCCC2)c1)N1CCN(c2ccc(O)cc2)CC1 | 11.3%
69 | NC(=O)c1cc(S(=O)(=O)N2CCCC2)ccc1OCc1ccc(F)cc1 | 24%
70 | Cc1ccc(-c2noc(CNC(=O)c3ccoc3C)n2)cc1 | 89% (active)
71 | Cc1ccc(S(=O)(=O)NCC(=O)N(CC(=O)NCC2CCCO2)c2cccc(F)c2)cc1 (stereo not given) | 8.25%
72 | O=C(NCCC1=CCCCC1)c1ccc(Cl)c([N+](=O)[O-])c1 | -91%

Row | SMILES | inhibition
73 | CN1CCN(CCCNC(=O)c2ccc(/C=C3\Oc4ccccc4N(Cc4ccc(Cl)cc4)C3=O)cc2)CC1 | 89.4% (active)
74 | O=C(CCCN1C(=O)/C(=C\c2ccco2)SC1=S)Nc1cccc2ccccc12 | 56.3% (active)
75 | CCCc1cc(-c2n[nH]c(=S)n2CC)c2ccccc2n1 | 25.6%
76 | c1ccc(-c2cnc(CN3CCN(c4ccccc4)CC3)o2)cc1 | -16.5%
77 | COc1ccccc1CN(C)c1nnnn1-c1ccccc1 | 15.6%
78 | Cc1cc(C)c(S(=O)(=O)N2CCOCC2)cc1C | 16.4%
79 | Cc1sc2ccccc2c1CNC[C@H]1O[C@@H](n2ccc(=O)[nH]c2=O)[C@H](O)[C@@H]1O | 11.7%
80 | Fc1ccc2nc(-c3ccccc3)nc(SCc3nnc(-c4ccccc4)o3)c2c1 | 23.8%
81 | O=c1c2ccccc2cnn1Cc1n[nH]c(=S)n1-c1ccccc1F | 13.1%
82 | CC1(C(=O)NS(=O)(=O)C2CC2)CCCN(C(=O)CSc2ccccc2)C1 (stereo not given) | 6.93%
83 | COc1ccc(S(=O)(=O)N2CCN(C(=O)NC3CCCCC3)CC2)cc1 | 12.4%
84 | Cn1c(=O)c2ccccc2n(CC(=O)Nc2ccc3c(c2)OCCO3)c1=O | 0.929%
85 | CCOc1cc(C(=O)O)ccc1OCCOc1ccccc1 | 15.8%
86 | O=C1NC(Nc2nc3ccccc3s2)(C(F)(F)F)C(=O)N1C1CCCCC1 (stereo not given) | -11.7%
87 | COCCCNC(=O)CNC(=O)c1nn(-c2ccc(OC)cc2)c(=O)c2ccccc12 | 4.73%
88 | CC1CCc2sc3nc(N4CCN(CCO)CC4)n4ncnc4c3c2C1 (stereo not given) | -149%
89 | O=C(O)C1C2C=CC(O2)C1C(=O)NCCc1cccc(Cl)c1 (stereo not given) | -2.61%
90 | CCN(C(=O)c1cc([N+](=O)[O-])ccc1NCc1cccnc1)c1ccccc1 | 11.9%
91 | COc1cc2c(cc1OC)CC1(CCCCC1)N=C2 | 10.1%
92 | CC(C)(C)OC(=O)N/N=C/c1ccc(C(=O)O)cc1 | 4.48%
93 | Clc1ccc2nc(-c3ccccc3)nc(C(Cl)Cl)c2c1 | 57.1% (active)
94 | C=CCC[C@@H](Cc1ccc(F)cc1)C(=O)O[C@H](CNC(=O)[C@H](CC=C)CC(=O)N(CCO)Cc1ccccc1)c1ccccc1 | 12.7%
95 | COc1cc(C(O)c2nc(-c3cccc(C(=O)O)c3)cs2)ccc1F (stereo not given) | -9.8%
